NS1 function inh = inhibitors of influenza NS1 protein function. Potency, µM (top dose mostly 46.1 µM). hit rate 0.4% among 270,000. AID 2326; calls by dose curve; also: actives are rising curves; nearly all actives have a fitted effect of over 50% in size
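OD600 was taken as the measure of yeast growth restored by compound in an NS1-expressing S. cerevisiae strain. Cells had been washed out of glucose medium and diluted 1:100 into galactose -URA medium, pH 6.0.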
Pf growth 96h = inhibits malaria parasite growth, 96 h. P. falciparum luciferase reporter growth, 96 h. AID 504834. Potency, µM (doses to about 28.7 µM), usual class: inhibitors. hit rate 6.9% among 320,000
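96 h incubation, 37 C, 5% CO2, of luciferase-reporter P. falciparum-infected RBCs (2% hematocrit, 0.05% parasitemia final) with test compounds; endpoint luminescence.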
AMA1 RON2 block = disrupts binding of P. falciparum AMA1 to RON2; AID 720542; hit rate 0.2% among 360,000; Potency, µM (series often up to 58.2 µM), usual class: inhibitors; AlphaScreen AMA1-biotinylated RON2 peptide binding; also: nearly all actives have a fitted effect of over 45% in size
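AMA1 (3D7) with his tag at 25 nM final met compounds first, then biotinylated RON2 peptide at 25 nM; detection used donor plus acceptor beads, 10 µg/mL apiece, read by AlphaScreen after 30 min at room temperature.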
Sm TGR inh = blocks Schistosoma mansoni thioredoxin glutathione reductase; Q962Y6; purified TGR, DTNB reduction, TNB absorbance 405 nm; Potency, µM (titrated, usually from 114 µM), hits mostly inhibitors; hit rate 3% among 360,000; AID 485364; also: nearly all actives have a fitted effect of over 60% in size
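First, TGR (20 nM dispensed) and NADPH were mixed with compound. Second, a 15 min room-temperature incubation followed. Third, further NADPH and then DTNB were added to start the reaction. Finally, TNB absorbance was monitored kinetically.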
Pf growth 48h = P. falciparum growth inhibition at 48 hours (one generation). P. falciparum luciferase growth in erythrocytes, 48 h. Potency, µM (titrated, usually from 28.7 µM), actives largely listed as inhibitors. hit rate 5.9% among 310,000
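A one-generation exposure of luciferase-tagged malaria parasites in RPMI 1640/Albumax erythrocyte culture, 37 C and 5% CO2. Inhibition is inferred from decreased luminescence after adding detection reagent.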
A number is an active result; n = inactive; u = inconclusive; x = no result given; [ ] = another dose, or the depositor's remark. Sampled rows, rich in hits. Any-hit rate of the full collection: about 11%. Unless noted, calls follow the shape of the dose curve; as a rule, active = well fitted curve in the direction sought with a large enough effect; inconclusive = small, poorly fitted or top-dose-only effect, or another doubt; inactive = no such curve, though single readings can be large; an effect the other way counts as inactive or inconclusive.

SMILES	NS1 function inh	Pf growth 96h	AMA1 RON2 block	Sm TGR inh	Pf growth 48h
CCCC1=[N+](CC(C)=O)CCn2c(C)ccc21	x	n	n	28.2µM	u
COc1cc(NC(=O)Cn2nnnc2-c2ccccc2F)cc(OC)c1OC	x	x	x	n	x
CCOc1ccc(-n2c(SCC(=O)N3CCOCC3)nc3c([nH]c4ccccc43)c2=O)cc1	x	x	x	n	x
CC(=O)c1cccc(NC(=O)CSc2ccc(-c3cccnc3)nn2)c1	x	x	n	x	x
CCOC(=O)c1c(NC(=O)COc2cc(C)ccc2C(C)C)sc2c1CCCC2	x	x	x	n	x
Cc1ccc(CNC(=O)C2CCCN(C(=O)Nc3ccc(F)cc3)C2)cc1 (centres undefined)	n	n	n	n	n
Cc1cc(C)c(S(=O)(=O)c2ccccc2F)c(=O)[nH]1	n	n	n	n	u
CCCCc1n(CC(=O)c2ccc(Cl)cc2)c2ccccc2[n+]1C	x	u	n	n	1.17µM
CNC(=O)c1c(I)c(C(=O)NCC(=O)Nc2c(I)c(C(=O)O)c(I)c(C(=O)NCCO)c2I)c(I)c(N(C)C(C)=O)c1I	x	n	n	n	n
CC(=O)Nc1cccc(-c2cc(NC(C)=O)c3ncc(-c4ccc(C(C)=O)cc4)n3c2)c1	x	x	n	x	x
Cc1n(CC(=O)c2ccc(F)cc2)c2ccccc2[n+]1C	x	u	n	n	3.7µM
CC1=NN(/C(=N\c2nnc(C)s2)Nc2ccc(C(C)(C)C)cc2)[C@H](c2ccc(C)cc2)S1	n	6.57µM	n	n	4.15µM
O=C(Nn1cnnc1)c1cc(-c2cccc(Br)c2)nc2ccccc12	n	n	n	n	n
CCc1ccc(N(CC(=O)NC(C)(C)C)C(=O)CCC(=O)Nc2ccccn2)cc1	n	n	n	n	n
Cc1ccc(C(=O)Nn2cnnc2)cc1	n	n	n	n	n
CN(Cc1ccccc1)S(=O)(=O)c1ccc(OCC(=O)NCc2ccncc2)cc1	n	n	n	n	4.7µM
O=C(Cc1ccc(S(=O)(=O)N2CCOCC2)s1)N1CCN(S(=O)(=O)c2ccccc2F)CC1	x	x	n	x	x
O=C(Nc1cccc(C(F)(F)F)c1)c1ccc2nc(-c3ccco3)c(-c3ccco3)nc2c1	5.6µM	x	u	3.5µM	u
CCCC1=C(C(=O)OCC)C(c2ccc(OC)c(CSc3ccccn3)c2)C(C#N)=C(N)O1 (centres undefined)	n	u	n	32µM	9.3µM
Cc1c(Cl)c(=O)oc2cc(OP(=O)(OCCCl)OCCCl)ccc12	x	u	x	x	13.5µM
COc1ccc(/C=N/NC(=O)c2ccco2)cc1COc1ccc(F)cc1	n	u	n	n	9.3µM
CN(C(=O)c1cccc(NC(=O)Cc2ccc(NC(=O)C3CCN(C(=O)C4CCC4)CC3)cc2)c1)C1CCCC1	x	x	n	x	x
Cc1onc(-c2c(F)cccc2Cl)c1C(=O)Nc1cccc(S(=O)(=O)NCc2ccco2)c1	x	u	n	28.2µM	n
CCNc1nc(Cl)nc(NNC(=O)C(C)Oc2ccccc2)n1 (centres undefined)	n	u	n	n	n
CCCCC(=O)Nc1ccc(C(=O)OC2CCCCC2)cc1	n	x	n	n	10µM
SMILES	NS1 function inh	Pf growth 96h	AMA1 RON2 block	Sm TGR inh	Pf growth 48h
COc1ccc(N2CC(C(=O)Nc3nc4ccc(F)cc4s3)CC2=O)c(OC)c1 (centres undefined)	n	n	n	n	n
Cc1ccc(C)c(N2CCN(C(=O)CCc3nnc4n(CC(C)C)c(=O)c5ccccc5n34)CC2)c1	x	x	x	n	x
COc1ccc(OC)c(NC(=O)COC(=O)c2ccc(S(=O)(=O)N3CCCCC3)cc2)c1	x	x	n	x	x
COc1ccc(C(=O)NNC(=O)c2ccccn2)cc1	n	n	n	n	n
O=C(NC1CC1)c1ccc(Cl)c(S(=O)(=O)N2CCOCC2)c1	n	n	n	n	u
Clc1ccc(-c2c[n+](Cc3ccc(Br)cc3)c3n2CCCCC3)cc1	n	0.0586µM	n	n	0.415µM
CCN1CCN(c2cc(C)c3cc(NC(=S)NCCCN4CCc5ccccc5C4)ccc3n2)CC1	x	u	n	u	7.38µM
c1ccc(-c2ccccc2OCCCCN2CCCCC2)cc1	n	n	n	n	10µM
COc1ccc(C2(c3ccc(O)cc3O)CC(c3ccccc3Cl)NC(=S)N2)cc1 (centres undefined)	n	n	n	n	12µM
O=C(CN1CCN(C(C(=O)Nc2ccc(Cl)cc2C(F)(F)F)c2ccccc2)CC1)NC1CC1 (centres undefined)	x	4.15µM	n	n	3.29µM
COc1ccccc1N1CCN(C(=O)c2cc3c(s2)CCC3)CC1	n	13.1µM	n	n	x

Screens as filed in PubChem BioAssay.
